Screening data deposited in PubChem BioAssay by several laboratories.
Hits are enriched below; roughly 1% of the tested compounds scored in any of these assays.
zVAD death inh: L929 zVAD cell death inhibition; AID 1377; 220,000 tested, 0.38% active; L929 zVAD necroptosis rescue, ATP luminescence, 24 h; with zVAD 60 µM; viability rescue, % at 10 µM;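 active = activation, scaled between plate controls, above about 75%, limit read from the data; inactive = activation under that limit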;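 note: 0% = zVAD with DMSO and 100% = DMSO alone without zVAD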
Hsp70 act: Hsp70 transcriptional activation, primary screen; HeLa Hsp70 promoter luciferase reporter, luminescence; scaled: vehicle 0, proteasome-inhibitor control 100%; activation, % at 10 µM; 200,000 tested, 0.04% active;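 active = activation above the mean across all tested compounds plus 3 SD, cutoff set per campaign, cut at about 5.5% in these data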;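 note: 100% = MG132 at 30 µM as the positive control and 0% = DMSO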
S1P4 antagonist: human S1P4 receptor antagonism | O95977 | S1P4-expressing cells, antagonist mode, reporter read-out | inhibition, % at 4.98 µM | 220,000 tested, 0.26% active; in the data active = inhibition above about 29%;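 note: 0% = wells stimulated with agonist and 100% = vehicle wells without agonist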
Target sequence (O95977 whole entry, looked up): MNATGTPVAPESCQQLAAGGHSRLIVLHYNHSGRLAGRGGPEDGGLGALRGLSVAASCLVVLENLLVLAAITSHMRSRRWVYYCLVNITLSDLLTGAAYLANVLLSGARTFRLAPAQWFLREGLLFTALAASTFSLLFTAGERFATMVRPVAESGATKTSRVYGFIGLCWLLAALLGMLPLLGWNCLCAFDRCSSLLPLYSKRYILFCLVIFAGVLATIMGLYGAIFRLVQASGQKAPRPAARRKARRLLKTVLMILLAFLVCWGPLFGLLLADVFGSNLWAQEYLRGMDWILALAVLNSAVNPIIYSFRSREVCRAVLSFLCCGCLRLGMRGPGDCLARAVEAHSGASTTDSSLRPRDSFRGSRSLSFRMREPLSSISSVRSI
TNF death inh: blocks TNF-alpha induced death of Jurkat FADD-/- cells. Jurkat FADD-/- TNF necroptosis rescue, ATP luminescence, 24 h; 0 = TNF only, 100 = no-TNF cells. activation (protection from cell death), % at 10 µM. 220,000 tested, 0.068% active;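 active = activation, meaning protection from cell death, of at least 50% relative to plate controls; inactive = activation below 50%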;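 note: necroptosis triggered by 40 ng/mL TNF-alpha added together with compound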
HSV replic up: HSV replication enhancement. 220,000 tested, 0.005% active. AID 1956. HSV replication augmentation in cells, fold increase. maximum fold increase; in the data active = maximum fold increase above about 1.5; tested in PC3 cells
S1P4 agonist: human S1P4 receptor agonism | O95977 | S1P4-expressing cell line, agonist reporter assay | activation, % at 4.98 µM | 220,000 tested, 0.35% active; in the data active = activation above about 11%;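 note: 0% = DMSO vehicle and 100% = reference agonist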
S1P4 antag cf: confirmation of human S1P4 receptor antagonists; AID 1524; 520 tested, 71% active; inhibition, % at 4.98 µM; shares compounds with S1P4 antagonist; S1P4-expressing cell line, antagonist mode, reporter read-out; in the data active = inhibition above about 30%
S1P1 antag: human S1P1 antagonism as S1P4 antagonist counter-screen | shares compounds with S1P4 antagonist | 520 tested, 37% active | inhibition, % at 4.98 µM | cell-based S1P1 antagonist counterscreen, inhibition; in the data active = inhibition above about 40%;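 note: receptor stimulated with S1P near its EC80; 0% = agonist stimulated wells and 100% = vehicle only wells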
An asterisk follows results filed as active; i = inactive; . = not tested or not shown.

SMILES	zVAD death inh	Hsp70 act	S1P4 antagonist	TNF death inh	HSV replic up	S1P4 agonist	S1P4 antag cf	S1P1 antag
CC(=O)n1cc(N(C(=O)CCl)c2ccccc2)c2ccccc21	60	.	42*	-28	i	0	100*	40
CN(C)/N=C/C=C1\CC/C(=C\c2ccc(Br)cc2)C1=O	1	0	30*	-11	.	-1	11	13
Cc1onc(-c2ccccc2)c1C(=O)Nc1nnc(-c2ccncc2)s1	0	0	51*	-2	i	-3	63*	5
COC(=O)c1ccccc1NC(=O)Nc1ccc(Br)cn1	-1	0	-23	1	i	3	.	.
Cc1ccc(NN2C(=O)C=C(c3ccc(Cl)cc3)C2=O)cc1	0	0	31*	-2	i	-3	92*	21
O=c1[nH][nH]c2cc(=O)n(-c3cccc(C(F)(F)F)c3)nc12	1	0	3	-1	i	-1	.	.
Cc1cccnc1NC(=O)NC(=O)c1ccc(C(C)(C)C)s1	72	.	-1	-11	i	1	.	.
C=CCn1c(Sc2ncc([N+](=O)[O-])s2)n[nH]c1=O	-4	.	69*	-30	i	4	111*	51*
O=C(Cc1cccs1)Nc1cccc(-c2ccc3nncn3n2)c1	35	0	16	0	.	1	.	.
COCCCN1CCN(C2Cc3ccccc3Sc3ccc(Cl)cc32)CC1 (stereo not drawn)	0	0	29*	1	i	0	-3	0
O=C1C(Nc2ccccc2)=C(N2CCCCC2)C(=O)c2ccccc21	1	0	0	-14	i	0	.	.
CCC(=O)Nc1ccc(C(=O)Cn2ncc(Cl)c(Cl)c2=O)cc1	71	.	75*	-32	i	-2	106*	48*
COCCN=C1Sc2nc3c(C)cccc3cc2CN1Cc1ccco1	1	0	51*	1	i	-1	24	8
COC(=O)c1ccc(COc2ccccc2/C=C(\C#N)C(=O)Nc2c(C)cccc2C)cc1	-1	0	-9	-24	i	0	.	.
COc1ccc2nc(NC(=O)Nc3ccccc3)sc2c1	74	0	-16	9	i	-1	.	.
Oc1ccccc1C1CC(c2cccs2)=NC(c2cccc(Br)c2)N1 (stereo not drawn)	0	0	30*	1	i	2	43*	20
Cc1noc(C)c1N=Nc1ccccc1C(=O)O	-1	0	14	0	i	0	.	.
CC1=NNC(=O)/C1=C\c1cn(-c2ccccc2)nc1-c1ccccc1	-2	4	36*	-14	i	2	116*	55*
C[C@@H](NC(=O)C(=O)c1c[nH]c2ccccc12)c1ccccc1	.	.	.	.	i	.	.	.
COc1cc(SC)ccc1C(=O)Nc1ccc(C)cc1C	13	0	34*	4	i	-2	55*	15
O=C1/C(=C/c2ccc(N3CCOCC3)o2)SC(=Nc2ccccc2)N1CCc1c[nH]c2ccccc12	2	0	46*	-21	.	0	64*	46*
COc1ccc2nc(Nc3nc(C)c(C(C)=O)s3)sc2c1	55	1	-13	0	i	1	.	.
NC(=O)CSc1nnc(-c2cc(-c3ccc(Cl)cc3)nc3ccccc23)o1	0	0	-11	0	i	0	.	.
Cc1cc(N(C)C)c(C#N)c(NCc2ccccc2)n1	1	0	35*	-1	i	0	24	24
C[C@@H]1NC(=O)[C@H](CCCN=C(N)N)NC(=O)c2cc([N+](=O)[O-])cc(I)c2OCC[C@@H](C(N)=O)NC1=O	4	0	6	2	i	0	.	.
SMILES	zVAD death inh	Hsp70 act	S1P4 antagonist	TNF death inh	HSV replic up	S1P4 agonist	S1P4 antag cf	S1P1 antag
c1ccc(CCNc2nc(-c3ccccn3)nc3ccccc23)cc1	3	.	-20	-15	i	0	.	.
CCOC(=O)c1ccc(NC(=O)CN2C(=O)CCC2=O)cc1	0	0	13	-1	i	-2	.	.
CCOc1ccc(CN2CCN(CC(O)Cn3c4ccccc4c4ccccc43)CC2)cc1 (stereo not drawn)	.	-1	42*	0	i	-1	71*	83*
COc1ccc(-c2n(Cc3ccccc3)c3ccccc3[n+]2Cc2ccccc2)cc1	1	0	4	-4	i	1	.	.
Cc1cc(C)n(-c2cc(N3CCN(S(=O)(=O)c4ccc(Cl)cc4)CC3)ccc2[N+](=O)[O-])n1	-1	0	60*	2	i	-1	14	26
Cc1ccccc1NC(=O)CSC1=C(C#N)C(c2ccsc2)CC(=O)N1 (stereo not drawn)	0	0	3	-1	i	1	.	.
N#CCSc1nnc(SCC#N)s1	0	.	32*	-4	i	0	15	2
Cc1ccc(/C=C/C(=O)Nc2nc3ccccc3[nH]2)cc1	1	0	-21	3	i	3	.	.
CCc1nnc(N/N=C/c2ccccc2F)n1N	2	1	93*	0	i	0	-15	-10
COc1cc(OC)c2c(OC)cccc2n1	2	0	-28	1	i	3	.	.
CCN(CC)S(=O)(=O)c1cc(NC(=O)Cn2ncc(Cl)c(Cl)c2=O)ccc1C	1	.	60*	-30	i	-1	72*	46*
Cn1c(=O)c2[nH]c(N3CCCCC3)nc2n(C)c1=O	1	.	-27	2	i	1	.	.
O=S(=O)(c1ccc(Br)c2nsnc12)N1CCOCC1	.	0	79*	0	i	1	39*	36
CCOC(=O)COc1ccc(/C=C/[N+](=O)[O-])c(OCC(=O)OCC)c1	13	0	30*	-22	i	-4	116*	83*
O=C(Oc1cccc(/C=N/Nc2nc(Nc3ccccc3)nc(N3CCOCC3)n2)c1)c1ccco1	0	0	38*	9	i	-1	70*	48*
O=C(Nc1nc2ccccc2c(=O)s1)c1ccco1	0	.	30*	-12	i	0	27	-17
